High-throughput results: PubChem BioAssay, Sanford-Burnham Center for Chemical Genomics
This is a sample that favours compounds with a hit; in the whole collection about 4.1% have one here.
tim10-1 inh: growth inhibitors of tim10-1 mutant yeast, primary screen, luminescence, uHTS; actives 2.2% (n = 330,000); inhibition, % at 20 µM; S. cerevisiae tim10-1 ts strain growth, BacTiter-Glo, 24 h; AID 463190, 2010;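 active means inhibition of at least 40%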;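 further: mutant grown at 25 °C; 0% = DMSO wells with yeast and 100% = wells holding no yeast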
NLRP3 yeast inh: NALP3 inflammasome inhibitors in reconstituted yeast, primary screen, luminescence, uHTS. Yeast reconstituted NLRP3/ASC/caspase-1, beta-gal luminescence, 24 h. inhibition, % at 10 µM. actives 0.39% (n = 330,000);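 active means inhibition of 50% or more; inactive means inhibition below 50%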;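 further: plate controls were induced DMSO wells for no effect and uninduced yeast grown without galactose for full effect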
tim23-1 inh: growth inhibitors of tim23-1 mutant yeast, primary screen, luminescence, uHTS; S. cerevisiae tim23-1 growth, BacTiter-Glo luminescence, 24 h; inhibition, % at 20 µM; actives 1.3% (n = 330,000); AID 463212, 2010;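 active means growth inhibition of the mutant yeast at or above 50%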;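 further: temperature-sensitive mutant grown at 25 °C; plate controls were DMSO-treated mutant yeast for no effect and medium wells lacking yeast for full effect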
NALP1 yeast inh: NALP1 inflammasome inhibitors in reconstituted yeast, colorimetric, S. cerevisiae, triplicate retest | actives 0.61% (n = 280,000) | inhibition, % at 10 µM | S. cerevisiae NALP1/ASC/caspase-1 growth, X-gal OD620, 72 h; in the data active means inhibition mostly above about 24%, no sharp cut-off; inactive means mostly below about 32%
TIM10 inh: growth inhibitors of isogenic TIM10 control yeast, primary screen, counter-screen for tim10-1 yeast inhibitor project, luminescence, uHTS | S. cerevisiae TIM10 strain growth, BacTiter-Glo luminescence, 24 h | actives 1.4% (n = 330,000) | AID 463195, 2010 | inhibition, % at 10 µM;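 active means inhibition of 40% or more at the single tested concentration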;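 further: wild-type TIM10 isogenic control strain grown at permissive 25 °C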
tim10-1 conf: growth inhibitors of tim10-1 mutant yeast, confirmation, single concentration, luminescence, S. cerevisiae; AID 463213, 2010; shares compounds with tim10-1 inh; inhibition, % at 20 µM; S. cerevisiae tim10-1 ts strain growth, BacTiter-Glo, 24 h; actives 56% (n = 7,400);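 active means inhibition of yeast growth at or above a set limit in either of two repeat tests at 20 µM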;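 further: tim10-1 mutant grown at permissive 25 °C to find synthetic lethal compounds; 0% = DMSO yeast wells and 100% = medium wells without yeast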
tim10 confirm: growth inhibitors of wild-type TIM10 yeast, confirmation, counter-screen for tim10-1 synthetic lethality project, single concentration, luminescence, S. cerevisiae | shares compounds with TIM10 inh | S. cerevisiae tim10 strain growth, BacTiter-Glo luminescence, 24 h | inhibition, % at 10 µM | actives 63% (n = 4,600);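 active means inhibition of yeast growth at or above a set limit in either of two replicates at 10 µM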;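 further: this counterscreen used the strain with wild-type TIM10; 0% = yeast with DMSO and 100% = medium wells lacking yeast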
tim23-1 conf: tim23-1 mutant yeast growth inhibitors, confirmation, luminescence, single concentration; shares compounds with tim23-1 inh; S. cerevisiae tim23-1 growth, BacTiter-Glo luminescence, 24 h; inhibition, % at 20 µM; actives 83% (n = 4,400); AID 463218, 2010;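 active means inhibition above about 39% in either of two replicate wells at 20 µM, limit read from the data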;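 further: temperature-sensitive tim23-1 mutant grown at 25 °C; 0% = DMSO wells with yeast and 100% = medium wells without yeast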
Numbers without * were called inactive; . = no result given.

SMILES	tim10-1 inh	NLRP3 yeast inh	tim23-1 inh	NALP1 yeast inh	TIM10 inh	tim10-1 conf	tim23-1 conf	others
COc1cc(NC(=O)CSc2ncnc3sc4c(c23)CCCC4)c(C(=O)O)cc1OC	1.3	-21.9	8.4	5.3	13.2	.	.
NC(=O)c1ccccc1NC(=O)/C=C/c1ccc(Cl)cc1	18.3	22.4	9.3	33.9	9.6	.	.
CN1C(=O)/C(=C/c2cc(N=Nc3ccccc3)ccc2O)SC1=S	50.8*	42.7	55.3*	-11.9	35.7	41.2*	65.2*
O=Cc1c[nH]c2cccc(OCc3ccccc3)c12	58.7*	19.5	53.7*	.	8.7	29.9*	18.2
Cc1occc1C(=O)O/N=C(\N)c1ccc(Cl)cc1	65.6*	33.1	82.3*	.	47.2*	24.4	76.5*	tim10 confirm=38.4*
Cc1cccc(NC(=S)NC2CCCCC2)n1	41.0*	18.5	52.1*	-4.8	49.7*	27.6	49.9*	tim10 confirm=43.8*
C/C(=N\NC(=S)NC1CCCCC1)c1cccs1	41.0*	46.5	52.8*	8.1	57.6*	23.9	49.0*	tim10 confirm=36.2*
C=C(C)C(=O)OC1(C(F)(F)F)Oc2cc(C)ccc2NC1=O (stereo unspecified)	55.9*	13.1	65.8*	9.5	47.7*	52.2*	77.8*	tim10 confirm=41.4*
CCC1(c2ccc(Cl)cc2)NC(=O)N(CC(=O)N2CCN(C(=O)c3ccco3)CC2)C1=O (stereo unspecified)	2.7	11.8	-4.4	.	4.0	.	.
Cc1ccc(NC(=O)COC(=O)c2ccccc2Nc2ccccc2)cc1	-5.4	15.0	10.6	0.7	5.3	.	.
O=Cc1cc2ccccc2nc1SCc1ccc(Cl)cc1	63.7*	14.3	78.2*	-12.2	50.4*	55.4*	64.0*	tim10 confirm=62.6*
CCc1ccc(NSc2ccccc2[N+](=O)[O-])cc1	53.8*	26.9	52.2*	36.0	36.2	42.9*	58.0*
Cc1ccc(OC(C)C(=O)N(C)c2ccccc2)c([N+](=O)[O-])n1 (stereo unspecified)	-6.5	7.2	-3.5	.	9.2	.	.
COc1cccc(C(=O)Nc2ccccc2N2CCCC2)c1	14.2	10.4	22.4	0.2	8.0	.	.
COc1cc(/C=N/NC(=O)C(N)=O)ccc1OCC(=O)N1C(C)CCCC1C (stereo unspecified)	14.2	6.5	2.1	-2.3	17.9	.	.
CCOc1ccc(NC(=O)/C=C/c2ccccc2)c([N+](=O)[O-])c1	10.9	24.7	7.2	45.5	-6.6	.	.
NC(=O)SCC(=O)Nc1ccc(Cl)c(Cl)c1	70.9*	22.9	79.8*	3.0	-26.8	31.0*	76.3*
CCC(C)C(=O)Nc1nc2ccc(S(C)(=O)=O)cc2s1 (stereo unspecified)	19.7	4.6	29.6	17.7	14.2	.	.
CC(=O)N1N=C(c2ccccc2O)CC1c1cccs1 (stereo unspecified)	11.3	-0.7	31.3	6.4	17.2	.	.
COc1cccc(NC(=S)N2CCN(S(=O)(=O)c3ccccc3)CC2)c1	6.8	5.5	22.2	-3.7	6.1	.	.
COC(C/C=C\C(=O)[C@@H](C)OCc1ccccc1)OC	41.1*	17.0	52.1*	.	30.0	29.3	44.9*
O=c1[nH][nH]c(-c2ccccc2O)c1C(C[N+](=O)[O-])c1ccc(Br)cc1 (stereo unspecified)	51.8*	32.8	61.6*	101.6*	53.4*	43.5*	65.4*	tim10 confirm=-22.4
CCCCNC(=O)c1sc2ncnc(N3CCc4ccccc4C3)c2c1C	47.5*	17.4	54.8*	8.6	43.2*	34.8*	51.1*	tim10 confirm=36.2*
